± gives the standard deviation.
System: EfPiwi piRISC loaded with L1MC piRNA (26 nt)
Test: pre-steady-state target cleavage rate (min^-1); auxiliary factor: 500 nM Ephydatia muelleri Gtsf1; guide: L1MC piRNA 5'p-UAACUAAAUACUAUGCAAGCUGUAGG; MIWI and MILI are mouse PIWI proteins and EfPiwi is from a freshwater sponge; tags in brackets are library labels; higher = faster piRNA-guided slicing of the target
How it was run: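 In Cleave-'n-Seq, a transcribed, DNA-blocked target RNA library (0.1 nM) was combined with 1 nM active affinity-purified piRISC bearing one synthetic guide, with or without 500 nM GTSF1 partner protein. Reactions ran in HEPES–potassium acetate buffer at 33 °C for 0–8 or 0–960 min. Uncleaved targets were sequenced and normalised to depth and to weakly complementary targets, three trials were pooled, and k3 was capped at 0.0001 min^-1. The pre-steady-state cleavage rate was obtained by fitting a burst-and-steady-state model.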

Sequence	pre-steady-state target cleavage rate
UCCUGGAUGUGCUUGCAUAGUAUUUAGUUC [g2:g20:cont:t1C]	0.0175 ± 0.0048
UCCUGGAACUGCUUGCAUAGUAUUUUGUUA	0.00426 ± 0.0026
UCCUGGAUGUGCUUGCAUACUAUUUAGAUA	0.00202 ± 0.0015
UCCUGGAUGUGCUUCCAUAGUAUUUAGAAA	0.00625 ± 0.0039
UCCUCCUACAGCUUGCAUAGUAUUAUGUAA	0.00434 ± 0.0026
UCCUGCUACAGCUUGCAUUGUAUUUACUUA	0.00271 ± 0.0027
UCCUGGAUGUGCUUGCAUAGUAUUUAGCUA	0.00363 ± 0.0021
UCCUGGAUGUCGAACCAUAGUAUUUAGUUC [g2:g15:cont:t1C]	< 0.0001
UCCUGCUACUGCUUGCAUAGUUUUUAGUUA	0.00399 ± 0.0017
UCCUCCUACAGCUUGCAUAGUAAAAUCAAA	0.0042 ± 0.0034
UCCUGGUUGUGCUUGCAUAGUAUUUAGUUA	0.0119 ± 0.0045
UCCUGCAUCAGCUUGCAUAGUAUUUAGUAA	0.00847 ± 0.0021
UCCUGCUACAGCUUCCAUAGUAUAUAGUUA	0.00251 ± 0.0024
UCCUCCAACAGCUUGCAUAGAAUUUAGUUA	0.00468 ± 0.0016
UCCUGGAUGUGCUUGCAUAGUAUUUAGUA	0.00405 ± 0.002
UCCUGCUACAGCUUCCAUUGUAUUUAGUUA	0.00266 ± 0.0018
UCCUGGUACAGCUUGCAUGGUAUUUAGUUA	0.00828 ± 0.0033
UCCUGGAUCAGCUUGCAAAGUAUUUAGAUA	0.00558 ± 0.0029
UCCUGCUACAGCAUGCAUAGUAUUUUGUUA	0.00422 ± 0.002

Sequence	pre-steady-state target cleavage rate
UCCUGGAUGUCGAACGUUAGUAUUUAGAUA	< 0.0001
UCCUGCUACACGUUGCAUAGUAUUUAGUAA	0.00458 ± 0.0025
UCCUGGAUGUCGAUGCUUAGAAUUUAGUUA	< 0.0001
UCCUCCUACAGCUUGCAUAGUAUUAUGUUA	0.0049 ± 0.0026
UCCUGGAUGUGCUUGCAUUCAUAAAUCAAA [g13:g20:cont:t1A]	< 0.0001
UCCUGGUACAGCUUGCGAUAGUAUUUAGUUA	0.00543 ± 0.0019
UCCUGGAACAGCUAGCAUAGUAUUUAGUAA	0.00289 ± 0.0015
UCCUCCUACAGAUUGCAUAGUAUUUAGUUA	0.0555 ± 0.014
UCCUGCUACAGCUUCCAUAGUAUUUAGAAA	0.00349 ± 0.0019
UCCUGGAUGUCGAACGAUACGUAUUUAGUUA	< 0.0001
UCCUGGAUCAGCAUGCAUAGUAUUUAGAUA	0.0044 ± 0.0024
UCCUGCAAGAGCUUGCAUAGUAUUUAGUUA	0.0267 ± 0.0065
UCCUCGUACAGCUUGCAUAGUAUAUAGUUA	0.0103 ± 0.0042
UCCUGCUACAGCUUGUAUAGUAUUUAGUUA	0.029 ± 0.0067
UCCUCCUACAGCUUGGAUAGUAUUUAGUUA	0.057 ± 0.012
UCCUGGUACAGCUUGCAUAGUAUUAAGAUA	0.0058 ± 0.0028
UCCUGGUACAGCUUCCAUAGUAUUUAGAAA	0.00336 ± 0.0013
UCCUGGAUCAGCUUGCGAUAGUAUUUAGUUA	0.00281 ± 0.0027

— the supplement of paper PMC10338343
